From ChEMBL document CHEMBL3988442, “University of Dundee, Small-Polar-MMV Screening Library” (2021) come the findings set out here.

The campaign covered roughly 48,000 compounds. About 13,000 (27%) showed an effect of 50% or more. The list shows a part of the results.

For this assay, the system named is Wolbachia pipientis. Put plainly: Anti-Wolbachia Cell-Based Screen. The assay is classed as functional. Further details: scale not given: in the data most compounds retested in dose-response had high values. To be noted: 5 µM.
As to `CN(C)S(=O)(=O)N1CCN(c2ccnc(N3CCCC3)n2)CC1`, the “Percent Effect” value is given as 6.981%.
Under `CC(C)OCCC1CCCCN1S(N)(=O)=O` (configuration not stated) stands 5.549%.
Turning to `CC(=O)N[C@@H]1CN(C(=O)c2cc(C)oc2C)C[C@H]1c1ccc(C)o1`, the “Percent Effect” value is -1.342%.
Turning to `CC1CN(C(=O)c2ccnc(-n3cncn3)c2)c2ccccc2S1` (configuration not stated), the “Percent Effect” value is listed as -6.511%.
For the molecule `CC(C)Nc1nc2c(s1)C(=O)CN(C(=O)NCCc1ccccc1)C2`, the “Percent Effect” value worked out at 113.9%.
Consider `COc1ccc(CC(=O)NCCCc2nnc3nc(C)cc(C)n23)cc1`, for which the “Percent Effect” value stood at 140.8%.
Under `COc1ccc(C(=O)N2CCC(c3nccn3C(C)C)CC2)cc1OC` stands -4.969%.
Next, `COCC(C)N(C)C(=O)c1ccc2nncn2c1` (configuration not stated): 2.79%; `Cc1nc(NC(C)C)nc2c1CN(Cc1cccs1)CC2`: 0.7721%; `CCc1ccc(CN2CCC(CNC(=O)c3ccc(C)nc3)C2)nc1` (configuration not stated): 20.32%.
`COC(=O)c1ccc(NCc2csc(C)n2)cc1Cl`: the “Percent Effect” value was found to be 105.1%.
For the molecule `CC(=O)N(Cc1noc(C)n1)C1CCN(Cc2ccccc2C#N)C1` (configuration not stated), the “Percent Effect” value was -0.5328%.
Under `COc1cccc(CN(C)C(=O)CN2CCN(c3nccs3)CC2)c1` stands 7.332%; under `CCc1nnc(Nc2cc(C)nc(C3CN(C(C)=O)CCO3)c2)s1` (configuration not stated), 108.4%; under `N#Cc1ccccc1CN1CCC(c2nccn2CC2CCC2)CC1`, 43.99%.
Next, `CC(C)Cc1noc(CC2CCS(=O)(=O)C2)n1` (configuration not stated): -7.316%; `Cc1cn2c(n1)CCC(NC(=O)Cn1cncn1)C2` (configuration not stated): 119.2%; `O=C(c1cccnc1)N1CCN2C(=O)N(Cc3ccc(F)cc3)C[C@H]2C1`: 2.014%.
Next, `c1ccn2c(C3CCCN(c4ncnc5c4CCNC5)C3)nnc2c1` (configuration not stated): -4.904%; `CSCc1nc(CNC(=O)C2CCCN(CC(N)=O)C2)cs1` (configuration not stated): -6.144%; `Cc1ccc(N2CCCC(NCc3cc(C)on3)C2)nn1` (configuration not stated): 114.3%.
Regarding `Cc1cc(Br)oc1C(=O)N1CCC(N(C)C)CC1`, the “Percent Effect” value was determined as -50.6%.
For the molecule `CCc1nccn1-c1cncc(C2CCCN2Cc2ccccn2)n1` (configuration not stated), the “Percent Effect” value amounted to 112.2%.
Next, `Cc1nn2c(-c3cnn(C)c3)nnc2s1`: 91.48%; `Cc1noc(C2CCCN(C(=O)c3cc(-c4ccccc4)on3)C2)n1` (configuration not stated): 95.63%; `Cc1ccc2c(n1)N(CCn1cccn1)CCN(C(=O)NC(C)C)C2`: 112.2%.
Next, `Cc1ccc(C(C)(O)CNC(=O)c2sccc2Br)o1` (configuration not stated): 16.11%.
Under `CC(C)N(C)Cc1nnc2n1CCN(Cc1ccncc1)CC2.O=C(O)C(F)(F)F.O=C(O)C(F)(F)F.O=C(O)C(F)(F)F` stands -8.532%.
Consider `Cc1ccc(C(=O)N2CC[C@H]3[C@@H]2CCC(=O)N3c2ccccc2)cn1.O=C(O)C(F)(F)F`, for which the “Percent Effect” value was -18.98%.
`COc1cc(F)ccc1-c1cc(N)ccn1`: the “Percent Effect” value is -8.193%.
Under `CN1[C@H](CO)C[C@H](CNCc2ccc(CO)o2)[C@@H]1c1ccccc1F` stands -6.438%; under `CC1CCN(c2nc3c(cnn3-c3ccccc3)c(=O)[nH]2)CC1`, 0.2654%.
Under `Cc1cnn(CC2CCN(CC(O)c3ccc(F)cc3)CC2)c1` (configuration not stated) stands -5.813%; under `O=C(NCC1CC1)[C@H]1C[C@@H]2CN(C(=O)NCC3CCCCC3)C[C@H]1O2`, 9.811%.
Next, `O=C(CN1CCSCC1c1ccccc1)N1CCOCC1` (configuration not stated): -10.11%.
Turning to `CN[C@@H](C)C(=O)N(Cc1cccc(C)c1)Cc1ccccc1OC`, the “Percent Effect” value is 4.64%.
Under `CC(C)C1CN(S(=O)(=O)C2CC2)CCCN1Cc1ccc(F)cc1` (configuration not stated) stands -0.9864%.
Next, `Cc1cccc(CNCc2ccc(NC(=O)NC(C)C)cc2)c1`: 97.74%; `CCCS(=O)(=O)N1CCC2(CCCN(c3ncc(F)cn3)C2)C1` (configuration not stated): 14.12%; `O=C(CCCc1cn[nH]c1)N1C[C@H](CO)C[C@H](CN2CCCC2)C1`: 5.812%.
Under `Cc1cc2c(=O)n(CCSc3cnn[nH]3)cnc2s1` stands 114.6%; under `COCc1nc(CNC2CCN(C(C)C)CC2)no1`, -1.626%.
As to `Cc1nc(C)c(C(=O)Nc2cc(N3CCC(C)CC3)ncn2)s1`, the “Percent Effect” value was 1.923%.
Next, `CCc1nnsc1C(=O)N1CCCN(Cc2ccc(F)cc2)CC1`: 12.06%; `CCN1CCCC(CNC(=O)CCc2ccc(OC)c(F)c2)C1` (configuration not stated): -5.052%.
Next, `Cc1cc(N2CCCCCC2)n2nc(C)c(C)c2n1`: -8.895%.
For the molecule `CC(C)(C)c1ncc(C(=O)NCCSc2ccccn2)c(O)n1`, the “Percent Effect” value is given as 2.392%.
Under `CCOCc1nc2c(c(NC(CC)c3cccnc3)n1)CCNCC2` (configuration not stated) stands 11.04%; under `CCSc1cc(C(=O)NCCC(=O)Nc2ccccn2)ccn1`, -16.79%.
Under `O=C(Nc1cnccn1)[C@H]1COC[C@H]2CN(C3CCCC3)C[C@H]21.O=C(O)C(F)(F)F` stands 12.06%; under `COc1cccc2c1OCC(CNC(=O)CNC(N)=O)C2` (configuration not stated), -0.3476%.
For `CCc1nnc2n1CCN(C(=O)c1ccc3[nH]cnc3c1)C2`, the “Percent Effect” value is -15.67%.
